# Hits are enriched below; roughly 3.9% of the tested compounds scored in any of these assays.
# Autofluor counter – flagged as autofluorescent in microsphere protease counterscreen. fluorescence intensity (test concentration not listed). compound autofluorescence counterscreen, microsphere flow cytometry; stronger effect = higher value. AID 624483. 3.1% of 360,000 active; in the data active = fluorescence intensity above about 16000; inconclusive = no clear call, values can overlap the other calls
# 3CLpro inhibitor – SARS-CoV 3CLpro protease inhibitors, primary screen, biochemical, quenched FRET | 0.14% of 290,000 active | AID 1706, 2009 | inhibition, % at 6 µM | recombinant SARS-CoV 3CLpro, quenched FRET peptide cleavage; in the data active = inhibition above about 12%
# BoNT-F LC inh – BoNT/F light chain protease inhibitors, primary screen, biochemical, flow cytometry, MLPCN library. Botulinum neurotoxin type F light chain protease (Clostridium botulinum). Multiplex microsphere protease cleavage assay. inhibition, % at 10 µM. 0.22% of 360,000 active. AID 588497, 2011; in the data active = inhibition above about 35%, passing the limit was not always enough; inconclusive = no clear call, values can overlap the other calls; note: plate controls were buffer without enzyme for full effect and enzyme alone for no effect
# CCHF vOTU inh – CCHFV vOTU protease inhibitors, primary screen, biochemical, Pep-AMC substrate, fluorescence | Crimean-Congo hemorrhagic fever virus L polyprotein viral ovarian tumor (vOTU) protease … | inhibition, % at 11.5 µM | 0.55% of 370,000 active; in the data active = inhibition above about 30%; note: 0% = vehicle wells with enzyme and 100% = no enzyme wells
# BoNT-A LC inh2 – BoNT/A light chain protease inhibitors, primary screen, biochemical, flow cytometry, MLPCN library | Botulinum neurotoxin type A light chain protease (Clostridium botulinum A str. ATCC 3502) | multiplex microsphere protease substrate cleavage | inhibition, % at 10 µM | 0.17% of 360,000 active | AID 588499, 2011; note: plate controls were buffer without enzyme for full effect and enzyme alone for no effect
# Anthrax LF prot – Bacillus anthracis LF protease inhibitors, primary screen, biochemical, multiplex microsphere, MLPCN library; multiplex microsphere protease cleavage assay; inhibition, % at 10 µM; 0.12% of 360,000 active; note: plate controls were buffer without enzyme for full effect and enzyme alone for no effect
# Active calls of the source: *; ? = inconclusive; . = not tested or not shown. Cut-off read from the data, not from the text of the source, unless noted: active = inhibition above about 30%; inconclusive = no clear call, values can overlap the other calls; inactive = below that.
SMILES,Autofluor counter,3CLpro inhibitor,BoNT-F LC inh,CCHF vOTU inh,BoNT-A LC inh2,Anthrax LF prot
Cc1cc(Br)c2nc(-c3cccc(Br)c3)c(Cc3cccc(Cl)c3)n2c1,.,.,.,1.2,.,.
COc1ccccc1C=NNC(=O)CSc1nc2ccccc2n1Cc1ccc(Cl)cc1,.,.,.,6.0,.,.
C=CCN1[C@@H](CC(C)C)COc2cccc(N3CCSCC3)c2S1(=O)=O,.,.,.,4.3,.,.
Clc1ccc(CSc2nncn2-c2ccccn2)cc1,23849*,1.1,-3.4,-5.3,-0.1,0.2
Cc1ccc(-c2cc(C(=O)NCc3ccco3)no2)cc1,8560,-5.4,-15.4,-0.2,?,-7.9
C/C=C(\C)CN1CCN(c2ccccc2F)CC1,23234*,0.9,-3.7,0.7,0.3,-2.4
O=C(NC(Cc1ccccc1)C(=O)O)c1ccc(S(=O)(=O)N2CCCCC2)cc1 (centres undefined),22876*,-0.3,3.9,-1.4,1.3,-8.6
COC(=O)/C=C1\NCCSC1=O,17208*,-5.3,-1.9,12.9,-2.5,-3.0
Cn1c(CN2CCCCC2)nc2cc(NC(=O)c3cccc(Br)c3)ccc21,8491,-1.2,-8.0,0.1,0.7,1.1
O=C(N[C@H]1CC[C@@H]2SC[C@@H](C(=O)O)N2C1=O)OCC1c2ccccc2-c2ccccc21,.,.,.,4.1,.,.
c1ccc(-c2nnc3n2N=C(c2ccc4ccccc4c2)CS3)nc1,.,.,.,1.4,.,.
O=C(Cn1nnc(-c2ccc(N3CCOCC3)cc2)n1)OC1CCCCC1,21996*,1.5,3.6,-0.9,1.6,-2.8
CCCCCCCCN1C(=O)[C@@H](CC(=O)NCC23CC4CC(CC(C4)C2)C3)C[C@@]2(C(=O)OC)C1=C[C@H](C(C)(C)C)O[C@@H]2C,.,.,.,-0.6,.,.
CCC(C)NC(=O)COC(=O)c1cc([N+](=O)[O-])ccc1Sc1nc(C)cs1 (centres undefined),2864,3.9,3.9,-2.3,-0.3,1.1
Cc1cccc(C)c1NC(=O)CSc1nnc(Cn2nnc(-c3ccccc3)n2)n1-c1ccccc1,19692*,0.5,0.5,3.2,?,0.6
COCCCNC(=O)C1CCN(S(=O)(=O)c2ccc3[nH]c(=O)oc3c2)CC1,.,.,.,8.7,.,.
N#Cc1ccc(S(=O)(=O)NC(=O)[C@H]2O[C@@H](n3ccc(=O)[nH]c3=O)[C@H](O)[C@@H]2O)cc1,.,.,.,1.9,.,.
O=C(CC1NCCNC1=O)Nc1ccc2c(c1)OCO2 (centres undefined),22917*,5.0,-7.7,2.5,-2.5,-5.4
CC(NC(=O)COC(=O)c1cn(-c2ccccc2)nc1-c1cccs1)c1ccccc1 (centres undefined),18189*,1.7,5.1,2.2,6.6,-10.4
Nc1[nH]c(C(=O)c2ccccc2)c(-c2ccccc2[N+](=O)[O-])c1C(=O)NCCc1c[nH]c2ccccc12,.,.,.,24.8,.,.
O=C(CCn1c(=O)oc2ccccc21)NCCN1CCc2ccccc2C1,20382*,-0.4,5.3,5.1,1.2,1.3
O=S(=O)(c1ccc(F)cc1)N1CCN(c2ccccc2)CC1,20200*,2.4,-1.2,2.6,0.4,-0.4
O=C(CN1CCCC1)Nc1ccccc1Cl,22970*,2.7,-1.4,-7.5,?,0.8
Cc1ccc(C)c(NC(=S)NNC(=O)c2ccc(Br)o2)c1,21935*,2.5,-5.1,1.8,-4.8,-0.1
COc1cc(OC)cc(C(=O)NCC2CCN(C(=O)C(=O)c3cccs3)CC2)c1,.,.,.,11.2,.,.
SMILES,Autofluor counter,3CLpro inhibitor,BoNT-F LC inh,CCHF vOTU inh,BoNT-A LC inh2,Anthrax LF prot
COC(=O)N1Cc2ccnnc2CC1c1ccccc1-c1ccc(F)cc1 (centres undefined),.,.,.,7.3,.,.
CCOC(=O)c1cc(=O)n(Cc2ccccc2C)c2ccccc12,20854*,-2.6,0.2,12.0,-0.3,-1.3
CC(C)c1ccc(/C=C/c2[nH]c(=O)[nH]c(=O)c2[N+](=O)[O-])cc1,3823,3.3,37.3*,24.6,0.3,9.1
COc1ccc(-n2cnnc2SCc2csc(-c3ccccc3)n2)cc1,22341*,-3.2,-1.4,5.7,?,-2.8
COC(=O)C[C@H]1CC[C@@H]2[C@H](COc3ccc(NC(=O)c4cccc(Cl)c4)cc3C(=O)N2C)O1,.,.,.,-6.3,.,.
Nc1nnc(CC2=CCCCC2)s1,22203*,-3.6,-2.9,11.3,-1.7,-9.2
CC(C)N1CCCCC(NC(=O)c2ccc(-c3ccccc3)cc2)C1=O (centres undefined),.,.,.,3.1,.,.
C=CCOC(=O)C1=C(C)OC(N)=C(C(=O)OCC)C12C(=O)N(CC(N)=O)c1ccccc12 (centres undefined),19254*,-2.2,3.2,0.7,?,2.2
O=C(NCc1cccnc1)c1sc2ccccc2c1Cl,24841*,6.7,-7.3,-1.7,?,-2.5
COc1ccc(OC)c(S(=O)(=O)N2CCCCC2C(=O)N2CCN(CCO)CC2)c1 (centres undefined),.,.,.,0.5,.,.
O=C1CCCC(O)=C1C(C#Cc1ccccc1)C1=C(O)CCCC1=O,17723*,-2.0,-7.3,.,-3.6,1.1
CS(=O)(=O)N(CC(=O)NC1CCCCC1)Cc1ccc(Cl)cc1,17256*,-3.5,-5.1,-23.7,-2.6,-3.9
O=C(NCC1CCCO1)c1ccc(NC(=O)c2cccc(Br)c2)cc1 (centres undefined),3925,0.5,5.7,-9.1,-1.5,-6.7
CCOC(=O)N1CCN(CCC(=O)Nc2cc(C)ccc2C)CC1,3437,5.0,8.9,-4.3,1.7,-14.2
Cn1c(/C(C#N)=C(\O)c2ccc(S(=O)(=O)N3CCCCC3)cc2)nc2ccccc21,23146*,-0.1,0.0,10.4,0.8,-2.4
Cc1ccc(OCC(O)Cn2c(=N)n(CCN3CCCCC3)c3ccccc32)cc1 (centres undefined),24505*,1.2,-6.0,-1.4,-0.7,-4.1
O=C(NNC(=S)NCc1ccccc1)c1cccnc1,5709,-0.5,1.6,1.6,1.7,-1.1
CCN1CCC2(CCNC2)C1 (centres undefined),16425*,-3.0,1.1,-2.6,-0.8,-2.6
O=C(CCCC1=NS(=O)(=O)c2ccccc2N1)N1CCN(c2ccccc2Cl)CC1,.,.,.,-2.3,.,.
COC(=O)[C@]12C[C@H](CC(=O)N3CCCCC3)C(=O)N(CCc3ccc(OC)c(OC)c3)C1=C[C@H](C(C)(C)C)O[C@@H]2C,.,.,.,7.4,.,.
Cc1ccc(OCc2nnc(SCC(=O)Nc3ccc(OCc4ccccc4)cc3)n2-c2ccc(Cl)cc2)cc1,.,.,.,9.1,.,.

# Assay outcomes deposited in PubChem by several laboratories.
